Laboratory results: PubChem BioAssay AID2284157 (EPA ToxCast)
Activity calls are given as the source filed them. Rule for the calls: active = hit-call score of the fitted dose curve at least 0.9, where 1 is the maximum; inactive = score below 0.9.

Each compound was assayed against human Leukotriene Receptor CysLT1, CYSLTR1 (gene 10800) (UniProt Q9Y271) (assay: ERF_FR_GPCR_hCYSLTR1: Eurofins (ERF) G Protein-Coupled Receptor (GPCR) Radioligand Binding LeadHunter Assay for human Leukotriene Receptor CysLT1 Agonism).
Chain of human Leukotriene Receptor CysLT1, CYSLTR1 (gene 10800) (Q9Y271 whole entry, looked up): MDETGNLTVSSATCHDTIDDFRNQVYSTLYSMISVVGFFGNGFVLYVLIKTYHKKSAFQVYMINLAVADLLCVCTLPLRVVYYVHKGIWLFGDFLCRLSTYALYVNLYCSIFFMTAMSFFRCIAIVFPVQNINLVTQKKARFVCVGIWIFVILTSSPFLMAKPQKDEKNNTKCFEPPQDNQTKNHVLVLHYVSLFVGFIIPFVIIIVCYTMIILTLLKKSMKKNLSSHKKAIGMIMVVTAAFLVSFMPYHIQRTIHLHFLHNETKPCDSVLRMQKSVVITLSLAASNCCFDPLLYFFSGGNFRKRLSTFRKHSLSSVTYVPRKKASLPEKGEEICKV
Method: ERF_FR_GPCR_hCYSLTR1 is a biochemical, single-readout assay that uses extracted gene-proteins in a cell-free assay. Measurements were taken 1 hour after chemical dosing in a 96-well plate. See CysLT1 Human Leukotriene GPCR Binding (Agonist Radioligand) Assay, Cerep.ERF_FR_GPCR_hCYSLTR1 is an assay component calculated from the ERF_FR_GPCR_hCYSLTR1 assay. It is designed to measure radioligand binding using a type of binding reporter as detected by scintillation counting with radiometry technology.Data from the assay component ERF_FR_GPCR_hCYSLTR1 was analyzed at the assay endpoint, ERF_FR_GPCR_hCYSLTR1, in the positive analysis fitting direction relative to DMSO as the negative control and baseline of activity. Using a type of binding reporter, gain-of-signal activity can be used to understand changes in binding as they relate to gene CYSLTR1. To generalize the intended target to other relatable targets, this assay endpoint is annotated to the gpcr intended target family, where the subfamily is leukotriene.
Human cells are incubated for 60 minutes at room temprature with [3H]LTD4 ligand (0.3 nM) and leukotriene D4 as control inhibitor.Test Sample Requirements: Minimum for 1) Screen: 60 ul of 10 mM stock -OR- 1 mg (pre-weighed) for 10 uM final testing. 2) Dose Response: 90 ul of 10 mM stock -OR- 1 mg (pre-weighed) for a top concentration at 10 uM.

SMILES	AC50
O=C(/C=C/c1ccc(O)cc1)CC(=O)/C=C/c1ccc(O)cc1	5 µM (active)
